Measurements from PubChem BioAssay (Tox21).
Results filed as inconclusive are left out. Where a structure was tested more than once in an assay, its records may differ in their call. A number with no mark means an inactive call. Activity calls are given as the source filed them. The call rests on the fitted dose curve.

Experiment: qHTS assay for small molecules that induce genotoxicity in human embryonic kidney cells expressing luciferase-tagged ATAD5 - cell viability (AID 651634); further: nearly all actives have a fitted effect of over 25% in size
Conditions: HEK293T ATAD5-luc cells viability, CellTiter-Fluor, 15.5 h; series mostly up to 83.3 µM; activity, negative = cytotoxicity: at the top concentration
Source text: National Center for Advancing Translational Sciences [NCATS]
NIH Chemical Genomics Center [NCGC]
U.S. Environmental Protection Agency [EPA]
National Institutes of Environmental Health Sciences [NIEHS]
National Toxicology Program [NTP]
U.S. Food and Drug Administration [FDA]
Enhanced Level of Genome Instability Gene 1 (ELG1; human ATAD5) protein levels increase in response to various types of DNA damage. Using a luciferase reporter-gene tagged with ElG1, a cell-based assay [developed by Kyungjae Myung, NHGRI, NIH] was used to measure the induction of ATAD5 in human embryonic kidney cells (HEK293T). So, increase in luciferase activity can be used to identify the compounds that cause genetic stress. In addition to genotoxicity, these cells were also used to test for cytotoxicity by measuring the protease activity within live cells.
Tox21 Assay Protocol Summary:
For cytotoxicity screening, 2,000 cells in 5 uL/well were dispensed into white, solid-bottom 1536-well plates using a Multidrop Combi (Thermo Scientific) dispenser. Following transfer of 23 nL compound or DMSO vehicle by a pin tool, the plates were incubated 15.5 hr at 37C and 5% CO2. 1 ul CellTiter-Fluor reagent (Promega, Madison, WI) was then added to each plate and following 30 min incubation at 37C, fluorescence intensity was quantified on a ViewLux CCD-based plate reader.
On the % scale 0 is the no-effect control and ±100 the full control effect; potency means the concentration at half of the fitted maximal effect.

SMILES	activity, negative = cytotoxicity	Potency
N#Cc1ccccc1O	8.38%	
COC(=O)c1cccc(Cl)c1	14.5%	
OC1OCCOC1O (stereo not given)	6.26%	
CO/N=C(/C(=O)N[C@@H]1C(=O)N2C(C(=O)[O-])=C(C[n+]3ccn4ncccc43)CS[C@H]12)c1nsc(N)n1		inactive
O=S(=O)(O)c1ccc2c(N=Nc3ccc(S(=O)(=O)O)c4ccccc34)c(O)c(S(=O)(=O)O)cc2c1	-17.7% [at 8.08 µM]	13.3 µM (active)
C=CCCCC	-11.9% [at 95.3 µM]	
O=C1CCC(=O)N1Cl	8.23%	
CC(=O)OC1CCCCC1C(C)(C)C (stereo not given)	8.34%	
Cc1ccccc1C(N)=O	2.24%	
O=C(O)c1cc2ccccc2nc1C(=O)O	20.8%	
CC(=O)CCc1ccc(OC(C)=O)cc1	10.9%	
O=C(O)[C@H](O)c1ccccc1	24.9%	
CC(C)Nc1ccccc1	12.2%	
CC1(C)Oc2ccc(C#N)cc2[C@@H](N2CCCC2=O)[C@@H]1O		inactive
c1ccc2c(CC3=NCCN3)cccc2c1		inactive
CC1(C)[C@H]2CC[C@](C)(C2)[C@H]1O	12.3% [at 95.3 µM]	
C[C@H]1[C@@H](c2ccccc2)NC(=O)N1C	-16% [at 95.3 µM]	
CC(C)NCC(O)c1ccc2ccccc2c1 (stereo not given)	14.2%	
COC(=O)c1ccccc1C(=O)O	12.8%	
COc1cc2c(cc1OC)C(=O)C(CC1CCN(Cc3ccccc3)CC1)C2 (stereo not given)	15.5%	

SMILES	activity, negative = cytotoxicity	Potency
CC(=O)C1C(=O)C=C(C)OC1=O (stereo not given)	8.55%	
CC(C)OC(=O)OCOP(=O)(CO[C@H](C)Cn1cnc2c(N)ncnc21)OCOC(=O)OC(C)C		inactive
CCOC(=O)CC1(C)OCC(C)O1 (stereo not given)	9.42%	
CC1CCc2c(N3CCC(O)CC3)c(F)cc3c(=O)c(C(=O)O)cn1c23 (stereo not given)	-4.49%	
Nc1nnnn1-c1ccccc1	9.91%	
CC(C)c1ccc(C=O)cc1	8.43%	
OCC(O)CN1CCN(c2ccccc2)CC1 (stereo not given)	8.87%	
CC(=O)O[Si](C)(OC(C)=O)OC(C)=O	15.8% [at 95.3 µM]	
O=C1OCCO1	5.47% [at 95.3 µM]	
CC(O)CC(C)O (stereo not given)	13.8%	
COC(=O)c1cc(Cl)cc(Cl)c1	-12.6%	
CCCCCCCCCCCCCCCCCC#N	17.9% [at 95.3 µM]	
N[C@@H](CSCCCO)C(=O)O	13.2%	
Cc1cc(C)c(C(=O)O)c(C)c1	12.5%	
c1ccc(B(c2ccccc2)c2ccccc2)cc1	-9.08%	
C/C(CC(C)C)=N\O	3.45%	
O=C(Cn1ccnc1[N+](=O)[O-])NCc1ccccc1	18.6%	
CC1(C)CC(OC(=O)CCCCCCCCC(=O)OC2CC(C)(C)NC(C)(C)C2)CC(C)(C)N1	24.2% [at 39.1 µM]	
CSc1cnccn1	6.65%	
